# Screening results as filed in PubChem.
# dFosB activator: mouse delta FosB homodimer activation; P13346; purified delta FosB, TAMRA-CDK5 oligo fluorescence polarization; percent of positive-control signal above neutral wells; activation, % at 25 µM; hit rate 0.99% among 340,000;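 active = mean activation above about 17%, with every replicate also reaching it, limit read from the data, passing the limit was not always enough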
# Target sequence (P13346 whole entry, looked up): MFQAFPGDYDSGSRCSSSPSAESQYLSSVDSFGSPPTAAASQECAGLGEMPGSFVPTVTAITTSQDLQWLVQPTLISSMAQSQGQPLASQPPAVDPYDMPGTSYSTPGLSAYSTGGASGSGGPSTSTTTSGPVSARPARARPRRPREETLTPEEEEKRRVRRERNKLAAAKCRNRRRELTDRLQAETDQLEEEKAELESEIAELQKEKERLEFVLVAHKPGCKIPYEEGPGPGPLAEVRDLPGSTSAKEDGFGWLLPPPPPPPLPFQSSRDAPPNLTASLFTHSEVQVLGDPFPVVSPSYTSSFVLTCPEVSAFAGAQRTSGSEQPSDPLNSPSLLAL
# Rpn11 block: inhibitors of human proteasome Rpn11 | human 26S proteasome, Ub4-pepOG fluorescence polarization; 20S core pre-blocked with epoxomicin | inhibition, % at 20 µM | hit rate 0.59% among 360,000 | AID 588493;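 active = inhibition at 20 µM, scaled to each plate's controls, above about 33%, limit read from the data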
# TPT1 inhibitor: blocks Candida albicans tRNA 2'-phosphotransferase. recombinant caTPT1, FP RNA substrate dephosphorylation. inhibition, % at 5 µM. hit rate 0.81% among 300,000. AID 1962;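 active = inhibition above the mean of all tested compounds plus 3 SD, set per screening campaign, cut at about 24% in these data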;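 note: plate controls were DMSO alone for no effect and ferristatin control at 100 nM for full effect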
# EBNA-1 inh: blocks EBNA-1 binding to DNA | EBNA-1 DNA binding, fluorescence polarization | inhibition, % at 14.8 µM | hit rate 0.34% among 300,000 | AID 1950; in the data active = inhibition above about 28%
# GRIN3A LBD mod: modulators (binders) of human NR3A ligand-binding domain. NR3A LBD differential scanning fluorimetry, Tm shift; 0% = protein alone, 100% = glycine-bound protein. Tm shift relative to glycine control, % at 25 µM. hit rate 2.5% among 340,000;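 active = melting temperature shift of at least 10% of the positive control shift, at one fixed dose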
# ZTA counter: blocks Epstein-Barr virus ZTA, an EBNA-1 counter-screen. P03206. ZTA-DNA binding, fluorescence polarization. inhibition, % at 11 µM. hit rate 0.15% among 320,000. AID 2234; in the data active = inhibition above about 33%
# Target sequence (P03206 whole entry, looked up): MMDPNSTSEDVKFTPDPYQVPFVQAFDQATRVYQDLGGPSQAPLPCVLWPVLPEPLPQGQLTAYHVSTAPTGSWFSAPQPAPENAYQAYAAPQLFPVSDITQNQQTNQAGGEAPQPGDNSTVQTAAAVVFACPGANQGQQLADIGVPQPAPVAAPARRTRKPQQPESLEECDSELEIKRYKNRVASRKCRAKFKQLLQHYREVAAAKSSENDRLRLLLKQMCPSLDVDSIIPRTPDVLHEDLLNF
# The depositor's hits bear a star; · = not tested or not shown; + = active, no number; ! = a repeat was not active. Shown are actives, neighbours in structure and some others; about 4.5% of the full set was active somewhere.
SMILES,dFosB activator,Rpn11 block,TPT1 inhibitor,EBNA-1 inh,GRIN3A LBD mod,ZTA counter
Cc1cc(CNC(=O)c2cccc3c2C(=O)c2ccc(-c4ccc(F)cc4OCc4ccccc4)cc2S3(=O)=O)c(C(F)(F)F)o1,2,12,·,·,17*,·
CC(=O)c1ccc(NC(=O)c2cccc(NC(=O)c3ccccc3)c2)cc1,6,31,-1,3,-9,10
CCn1c(/C=C/N(C)c2ccccc2)[n+](CC)c2ccc(Cl)cc21,-17,5,-1,8,2,0
O=C(CN1C(=O)S/C(=C\C=C\c2ccccc2)C1=O)Nc1cccc(O)c1,-3,2,-1,-2,27*,7
O=C(c1ccccc1)c1ccc2nc(-c3ccc(NC(=O)c4ccccc4Br)cc3)[nH]c2c1,1,10,1,45*,9,-2
O=C(CC1C(=O)NCCN1C(=O)Nc1ccc(C(F)(F)F)cc1)Nc1ccc(F)cc1 (stereo unspecified),-12,-2,-1,-5,14*,-2
C=CCC[C@H](Cc1ccc(F)cc1)C(=O)OC[C@@H](Cc1c[nH]c2ccccc12)NC(=O)[C@@H](CC=C)CC(=O)N[C@@H](CO)Cc1ccccc1,4,3,·,·,16*,·
COC(=O)c1cccc(N/C=C(\[N+](=O)[O-])S(=O)(=O)c2ccccc2)c1,1,4,-1,3,-3,17
O=C(N/N=C/c1cccc(OC(=O)c2ccc3c(c2)OCO3)c1)c1cncc(Br)c1,0,-4,2,10,-3,-9
COc1ccc(S(=O)(=O)NCc2cccnc2)cc1NC(=O)c1ccccc1C,-17,64*,·,·,1,·
CCN1C(=O)[C@H]2[C@@H](c3ccc(Cl)cc3)N3C(=O)CN(CCOC)C(=O)[C@@]3(C)[C@H]2C1=O,-2,-5,-2,3,0,1
CCCNC(=S)Nc1ccccc1,8,1,-5,-7,2,-10
COc1cc(C2c3c([nH]c(=O)[nH]c3=O)Nc3ccc4ccccc4c32)ccc1O (stereo unspecified),-8,-10,-8,1,27*,7
COc1ccc(OC)c2nc3c(C(=O)NCCN(C)C)cccc3nc12,87*,8,·,·,0,·
COc1ccc(Cl)cc1Nc1nc(-c2cccnc2)cs1,-12,0,0,1,24*,4
COc1ccc(-n2c(-c3ccc(Cl)cc3)c[nH]c2=S)cc1,8,-18,-1,-16,-1,0
Cc1ccc(C(=O)Nc2ccc(C(=O)N/N=C/c3c[nH]c4ccccc34)cc2)cc1,5,16,-1,-4,31*,-4
CCN(CC(=O)NCc1ccc(Cl)cc1)C(=O)CSc1cc(C)ccc1C,-6,-6,0,-14,2,-5
Cc1cn(-c2ccccc2)c(C)c1/C=N\Nc1nc(N2CCOCC2)nc(N2CCOCC2)n1,3,6,1,3,-3,-1
CCOC(=O)c1sc(NC(=O)CSc2nccn2C)nc1C,-6,2,3,13,13*,10
Nc1ccc(N(CCO)CCO)cc1,-16,-29,-4,193*,2,+
COc1ccc(CCN=C(N)NS(=O)(=O)c2ccc3ccccc3c2)cc1,-3,-4,1,-8,18*,-10
Cc1ccc(NC(=O)C2CCC(=O)N2C(=O)OCc2ccccc2)cc1 (stereo unspecified),-6,3,-1,-1,4,7
O=C(O)c1ccccc1C(=O)Nc1cccc([N+](=O)[O-])c1,-3,-5,0,17,-1,19
COc1ccc(OCCCC(=O)Nc2cccc([N+](=O)[O-])c2)cc1,1,-6,10,-16,16*,-8
SMILES,dFosB activator,Rpn11 block,TPT1 inhibitor,EBNA-1 inh,GRIN3A LBD mod,ZTA counter
CCc1csc(CNC(=O)C2CCC(=O)N(Cc3cccc(F)c3)C2)n1 (stereo unspecified),-5,1,0,5,13*,4
CC1CN(Cc2ccccc2)c2nc3c(c(=O)[nH]c(=O)n3C)n2C1 (stereo unspecified),-2,-1,1,-12,29*,-1
COc1cc(/C=C2\SC(=S)N(c3cccnc3)C2=O)ccc1O,4,·,23,8,0,18
CCN(CC)S(=O)(=O)c1cc([N+](=O)[O-])ccc1NNC(=O)Nc1ccc(Cl)c(Cl)c1,-3,8,1,-8,18*,1
CCCCCCCCCCOC(=O)Cn1c(COc2ccc(OC)cc2)[n+](C)c2ccccc21,40*!,14,3,0,3,-3
COc1ccc(NC(=O)c2cc(-c3ccccc3Cl)on2)cc1,0,9,1,-17,37*,-1
COc1cc(C(C(=O)NC2CCCCC2)N(C(=O)Cc2c[nH]c3ccccc23)c2ccc(C)cc2)cc(OC)c1OC (stereo unspecified),-26,-5,-3,-5,26*,21
CN1/C(=C/C(=O)COC(=O)CN2C(=O)C3CC=CCC3C2=O)C(C)(C)c2ccccc21 (stereo unspecified),4,3,·,·,-1,·
CCN(CC(=O)Nc1c(F)cccc1F)C(=O)CCC(=O)c1ccc(C)cc1,-4,-3,0,-9,1,-3
CN(C)C(C)(C)/C=C/C(O)(c1ccccc1)c1ccccc1,-2,-2,-3,-3,1,-8
CCCCCc1nc2sc3c(c2c(=O)n1NC(=O)c1ccc([N+](=O)[O-])cc1)CC(C)(C)OC3,-6,0,-3,12,12*,19
CCOC(=O)[C@H]1[C@H]2COc3ccc(OC)cc3[C@@H]2N2C(=O)c3cc(F)c(F)cc3NC(=O)[C@@]12C,-1,-14,8,-5,-4,4
S=C(NCCc1ccccc1)Nc1ccc(Nc2ccccc2)cc1,-11,6,3,-8,23*,-5
Cc1ccc(CNC(=O)c2cc(=O)c3ccccc3o2)cc1,-2,-2,3,-13,0,-3
CCc1cccc(NC(=O)CCNS(=O)(=O)c2ccc3c(c2)oc(=O)n3C)c1,-6,-2,-3,-4,3,-8
O=C(N/N=C/c1ccc(C(F)(F)F)cc1)c1ccc(O)cc1,-9,2,0,2,12*,-22
CC/C(=C\c1oc2cc3ccccc3cc2[n+]1CC)Nc1ccccc1,-7,8,6,-2,-1,-2
Cc1ccc(Cl)cc1NC(=O)Nc1cccs1,-6,11,0,4,20*,-6
O=C(c1ccc(Cl)cc1)N1CCN(c2cccc3[nH]ccc23)CC1,-12,5,1,-13,15*,-20
COC(=O)CNC(c1ccccc1)c1cc(Br)ccc1NS(=O)(=O)c1ccc(C)cc1 (stereo unspecified),-5,11,4,-1,16*,-4
Cc1cc(Cl)ccc1OCC(=O)OCC(=O)NCCNC(=O)COC(=O)COc1ccc(Cl)cc1C,3,-3,·,·,12*,·
